# “And” between values parts separate entries of the source, which are not always exact repeats. Identical values can stand only once. Results filed as inconclusive are left out. The source made the active and inactive calls. Calls follow the shape of the dose curve; as a rule, active = well fitted inhibition curve with a large enough effect in the repeat runs; inconclusive = weak or mixed curves, or effect the other way; inactive = no such curve, though single readings can be large or run the other way.
# Target: Androgen receptor (Homo sapiens) (UniProt P10275)
# Experiment: qHTS assay to identify small molecule antagonists of the androgen receptor (AR) signaling pathway using the MDA cell line (AID 743042; also: nearly all actives have a fitted effect of over 55% in size)
# Conditions: MDA-kb2 AR-luc, MMTV luciferase, R1881 antagonist, 16 h; series mostly up to 70.3 µM; activity change, negative = inhibition: at the top concentration
# In short: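 MDA-kb2 breast carcinoma cells carrying MMTV-luciferase (AR/GR responsive) were co-treated with compounds and the agonist R1881 for 16 h at 37C. Inhibition read as ONE-Glo luminescence; CellTiter-Fluor fluorescence measured in parallel for cytotoxicity.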
# % is scaled to controls: 0 for no effect and ±100 for the full control effect; potency is read from the fitted curve at half-maximal effect.
# Androgen receptor (Homo sapiens), sequence (P10275 whole entry, looked up): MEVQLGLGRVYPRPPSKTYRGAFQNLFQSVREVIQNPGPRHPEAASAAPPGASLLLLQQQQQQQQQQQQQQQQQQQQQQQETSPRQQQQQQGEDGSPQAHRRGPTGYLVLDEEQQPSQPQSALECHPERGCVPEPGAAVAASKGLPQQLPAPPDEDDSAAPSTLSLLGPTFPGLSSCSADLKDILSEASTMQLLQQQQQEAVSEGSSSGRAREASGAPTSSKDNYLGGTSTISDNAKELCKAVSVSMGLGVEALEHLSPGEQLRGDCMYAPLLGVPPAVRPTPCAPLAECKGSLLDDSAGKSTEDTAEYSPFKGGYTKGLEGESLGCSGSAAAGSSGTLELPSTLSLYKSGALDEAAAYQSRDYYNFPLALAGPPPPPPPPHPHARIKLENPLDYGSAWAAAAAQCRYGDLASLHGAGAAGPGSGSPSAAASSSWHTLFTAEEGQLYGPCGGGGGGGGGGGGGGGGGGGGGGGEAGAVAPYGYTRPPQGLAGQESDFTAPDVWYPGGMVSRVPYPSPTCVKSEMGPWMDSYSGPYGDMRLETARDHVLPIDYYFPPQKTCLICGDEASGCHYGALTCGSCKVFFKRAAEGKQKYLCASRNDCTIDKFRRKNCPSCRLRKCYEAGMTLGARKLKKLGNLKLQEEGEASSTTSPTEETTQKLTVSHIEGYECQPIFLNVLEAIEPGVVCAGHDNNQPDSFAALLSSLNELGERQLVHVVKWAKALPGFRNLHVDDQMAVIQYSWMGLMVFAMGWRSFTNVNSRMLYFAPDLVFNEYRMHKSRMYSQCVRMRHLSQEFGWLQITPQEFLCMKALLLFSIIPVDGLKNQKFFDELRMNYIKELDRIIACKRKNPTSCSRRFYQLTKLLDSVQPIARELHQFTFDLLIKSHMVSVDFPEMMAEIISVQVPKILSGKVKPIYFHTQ
Structure (SMILES),"activity change, negative = inhibition",Potency
OCCN(CCO)c1nc(N2CCCCC2)c2nc(N(CCO)CCO)nc(N3CCCCC3)c2n1,0.164% (inactive),–
CC(C)(C)C(=O)OCOC(=O)C1N2C(=O)CC2S(=O)(=O)C1(C)C (centres undefined),2.86% (inactive),–
CCCCCCCCNC(C)C(O)c1ccc(SC(C)C)cc1 (centres undefined),-3.24% (inactive),–
COc1ccc(C(=O)/C(Br)=C\C(=O)O)cc1,–,23.7 µM (active) and 30.6 µM (active)
